This is part of a sample that, as a whole, favours compounds with a hit. Of some 79,000 tested, about 15% had one in any assay. Activity calls are given as the source filed them. Cut-off read from the data, not from the text of the source: active = growth inhibition above about 70%; inactive = the rest.
Experiments:
[1] = NCI Yeast Anticancer Drug Screen. Data for the mec2-1 strain (AID 157); conditions: S. cerevisiae mec2-1 strain, hits give high values
Procedure, shortened: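 Test agents were screened against the mec2-1 yeast strain, with defined DNA repair or cell cycle alteration. Growth was scored as inhibition against vehicle-only controls.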

[2] = NCI Yeast Anticancer Drug Screen. Data for the rad14 strain (AID 159);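 note: 0% = growth of vehicle-treated control cultures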; conditions: S. cerevisiae rad14 strain growth inhibition, hits give high values
Procedure, shortened: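 Screen for anticancer potential: a yeast strain altered in DNA damage repair is grown with compound, and reduced growth is quantified against vehicle controls.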

[3] = NCI Yeast Anticancer Drug Screen. Data for the sgs1 mgt1 strain (AID 161);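 note: 0% = growth of cultures given vehicle only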; conditions: S. cerevisiae sgs1 mgt1 strain, hits give high values
Procedure, shortened: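 Inhibition of yeast growth, normalised to vehicle-treated controls, is reported for a strain bearing genetic alterations in DNA damage repair.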

[4] = NCI Yeast Anticancer Drug Screen. Data for the CLN2oe strain (AID 163);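 note: 0% = growth of vehicle-only control cultures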; conditions: S. cerevisiae CLN2oe strain, hits give high values
Procedure, shortened: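 Here, growth inhibition in a cell-cycle-altered yeast strain after compound exposure was quantified against vehicle control growth.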

[5] = NCI Yeast Anticancer Drug Screen. Data for the cln2 rad14 strain (AID 165);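 note: 0% = growth equal to vehicle treated cultures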; conditions: S. cerevisiae cln2 rad14 strain, hits give high values
Procedure, shortened: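 Growth of compound-exposed yeast (cln2 rad14 genotype) measured and expressed as inhibition relative to vehicle.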

[6] = NCI Yeast Anticancer Drug Screen. Data for the bub3 strain (AID 167); conditions: S. cerevisiae bub3 mutant strain, hits give high values
Procedure, shortened: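 Screening used yeast with an engineered genetic alteration affecting cell cycle control. Compound-exposed cultures were compared with vehicle cultures, and reduced growth was taken as inhibition.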

[7] = NCI Yeast Anticancer Drug Screen. Data for the wt2 strain (AID 169);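 note: 0% = growth of vehicle-treated yeast cultures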; conditions: S. cerevisiae wt2 strain growth inhibition, hits give high values
Procedure, shortened: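 Genetically defined yeast strains from a DNA-repair/cell-cycle panel were used. Compound-exposed yeast growth was measured, and the inhibition was calculated relative to vehicle treatment.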

[8] = NCI Yeast Anticancer Drug Screen. Data for the mlh1 strain (AID 171);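 note: 0% = growth of vehicle-treated control cultures of the same strain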; conditions: S. cerevisiae mlh1 strain growth inhibition, hits give high values
Procedure, shortened: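 Here the genetically defined yeast mutant is grown with each compound, and the extent to which its growth falls below that of vehicle-exposed cells is reported.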

[9] = NCI Yeast Anticancer Drug Screen. Data for the sgs1 strain (AID 173);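 note: 0% = growth of vehicle-only control cultures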; conditions: S. cerevisiae sgs1 mutant, hits give high values
Procedure, shortened: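 Relative growth inhibition, referenced to vehicle, was determined in a yeast strain with a defined alteration affecting DNA damage repair or cell cycle control after compound exposure.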

[10] = NCI Yeast Anticancer Drug Screen. Data for the mlh1 rad18 strain (AID 175); conditions: S. cerevisiae mlh1 rad18 strain growth inhibition, hits give high values
Procedure, shortened: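 In this whole-cell yeast screen, a strain with altered DNA damage repair is challenged with compound, and its growth is measured against matched vehicle-treated controls.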

[11] = NCI Yeast Anticancer Drug Screen. Data for the rad18 strain (AID 177); conditions: S. cerevisiae rad18 mutant growth inhibition, hits give high values
Procedure, shortened: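 Screen uses a yeast strain with a defined lesion in DNA damage repair; compound effect is read as loss of growth compared to untreated vehicle cultures.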

[12] = NCI Yeast Anticancer Drug Screen. Data for the rad52 strain (AID 147);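 note: 0% = growth of vehicle-treated control cultures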; conditions: S. cerevisiae rad52 mutant growth inhibition, hits give high values
Procedure, shortened: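 Measured: yeast growth inhibition. System: strain with a defined DNA damage repair alteration. Reference: vehicle-treated control cultures.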

[13] = NCI Yeast Anticancer Drug Screen. Data for the wt1 strain (AID 149);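 note: 0% = growth of vehicle-treated wt1 cultures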; conditions: S. cerevisiae wt1 strain (SPY 50644) growth inhibition, hits give high values
Procedure, shortened: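 Using yeast strain wt1, compound-induced growth inhibition was determined against vehicle-treated cultures.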

[14] = NCI Yeast Anticancer Drug Screen. Data for the rad50EPP+ strain (AID 151);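 note: 0% = growth of vehicle-treated control cultures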; conditions: S. cerevisiae rad50 mutant strain, hits give high values
Procedure, shortened: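 One strain with a rad50 alteration (rad50EPP+) was compound-treated, its growth then compared to that of vehicle controls.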

[15] = NCI Yeast Anticancer Drug Screen. Data for the rad50 strain (AID 155);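 note: 0% = growth of vehicle-only cultures of the same strain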; conditions: S. cerevisiae rad50 strain growth inhibition, hits give high values
Procedure, shortened: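 Relative growth inhibition (compound vs vehicle) was measured in yeast with a defined repair-gene alteration.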

[16] = at 5.0 µM (retest, dose inferred, filed as 0.5)
[17] = at 50.0 µM (retest, dose inferred, filed as 5.0)

Measured: growth inhibition

Cc1cc(O)c2c(c1O)C(=O)C13C(=C2O)C(=O)C2C(O)C1C1C(O)C3C(=O)C3=C(O)c4c(O)cc(C)c(O)c4C(=O)C321 (centres undefined)
inactive: [2]; at 1.2 µM -6% | [2]; at 3.7 µM 9% | [2]; at 11.0 µM 52% | [3]; [16] 37% | [4]; at 1.2 µM 18% | [4]; at 3.7 µM 17% | [5]; [16] 28% | [5]; at 50.0 µM 29.8% | [6]; at 1.2 µM -5% | [6]; at 3.7 µM 4% | [6]; [16] 59% | [6]; at 11.0 µM 27% | [7]; at 1.2 µM 12% | [7]; at 3.7 µM 26% | [7]; at 11.0 µM 52% | [8]; at 1.2 µM 18% | [8]; at 3.7 µM 15% | [8]; at 11.0 µM 43% | [9]; at 1.2 µM 29% | [9]; at 3.7 µM 31% | [9]; at 11.0 µM 54% | [10]; [16] 58% | [10]; at 50.0 µM 63.4% | [11]; at 1.2 µM -3% | [11]; at 3.7 µM -4% | [11]; at 11.0 µM 15%
active: [1]; at 100.0 µM 83% | [2]; at 33.0 µM 77% | [2]; at 100.0 µM 80% | [3]; [17] 86% | [3]; at 50.0 µM 79.2% | [4]; at 11.0 µM 84% | [4]; at 33.0 µM 91% | [4]; at 100.0 µM 83% | [5]; [17] 91% | [6]; at 33.0 µM 82% | [6]; [17] 87% | [6]; at 50.0 µM 77% | [6]; at 100.0 µM 84% | [7]; at 33.0 µM 87% | [7]; at 100.0 µM 85% | [8]; at 33.0 µM 79% | [8]; at 100.0 µM 83% | [9]; at 33.0 µM 80% | [9]; at 100.0 µM 80% | [10]; [17] 86% | [11]; at 33.0 µM 73% | [11]; at 100.0 µM 84%

CN(NC(=O)/C(=C/c1ccc(O)cc1)NC(=O)c1ccccc1)c1ccnc2cc(Cl)ccc12
active: [12]; at 100.0 µM 79% | [15]; at 50.0 µM 80.1% | [15]; at 100.0 µM 81% | [1]; at 100.0 µM 72% | [7]; at 100.0 µM 70% | [8]; at 100.0 µM 81% | [9]; at 100.0 µM 83% | [10]; at 50.0 µM 80.3% | [11]; at 33.0 µM 78% | [11]; at 100.0 µM 87%
inactive: [12]; at 1.2 µM 2% | [12]; at 3.7 µM 9% | [12]; at 11.0 µM 35% | [12]; at 33.0 µM 60% | [13]; at 1.2 µM 3% | [13]; at 3.7 µM 4% | [13]; at 11.0 µM 11% | [13]; at 33.0 µM 40% | [13]; at 100.0 µM 69% | [14]; at 1.2 µM -2% | [14]; at 3.7 µM 3% | [14]; at 11.0 µM 14% | [14]; at 33.0 µM 34% | [14]; at 100.0 µM 42% | [15]; at 1.2 µM -2% | [15]; at 3.7 µM -4% | [15]; [16] 6% | [15]; at 11.0 µM 15% | [15]; at 33.0 µM 68% | [15]; [17] 20% | [1]; at 1.2 µM 1% | [1]; at 3.7 µM 4% | [1]; [16] 15% | [1]; at 11.0 µM 12% | [1]; at 33.0 µM 44% | [1]; [17] 2% | [1]; at 50.0 µM 46.9% | [2]; at 1.2 µM 0% | [2]; at 3.7 µM 2% | [2]; at 11.0 µM 13% | [2]; at 33.0 µM 38% | [2]; at 100.0 µM 60% | [3]; [16] 9% | [3]; [17] 9% | [3]; at 50.0 µM 51.1% | [5]; [16] -3% | [5]; [17] 2% | [5]; at 50.0 µM -2.45% | [6]; at 1.2 µM -1% | [6]; at 3.7 µM 4% | [6]; [16] 21% | [6]; at 11.0 µM 16% | [6]; at 33.0 µM 43% | [6]; [17] 65% | [6]; at 50.0 µM 55.1% | [6]; at 100.0 µM 68% | [7]; at 1.2 µM -3% | [7]; at 3.7 µM -1% | [7]; at 11.0 µM 11% | [7]; at 33.0 µM 47% | [8]; at 1.2 µM 1% | [8]; at 3.7 µM 4% | [8]; at 11.0 µM 21% | [8]; at 33.0 µM 64% | [9]; at 1.2 µM 2% | [9]; at 3.7 µM 4% | [9]; at 11.0 µM 14% | [9]; at 33.0 µM 67% | [10]; [16] 1% | [10]; [17] 2% | [11]; at 1.2 µM 1% | [11]; at 3.7 µM 7% | [11]; at 11.0 µM 45%

COC(=O)CSc1nnc(CSc2ccc(Cl)cc2)n1-c1ccccc1
active: [6]; [17] 75% | [6]; at 50.0 µM 74.5%
inactive: [12]; at 1.2 µM 1% | [12]; at 3.7 µM 3% | [12]; at 11.0 µM 5% | [12]; at 33.0 µM 12% | [12]; at 100.0 µM 5% | [13]; at 1.2 µM -1% | [13]; at 3.7 µM -2% | [13]; at 11.0 µM -3% | [13]; at 33.0 µM 0% | [13]; at 100.0 µM 2% | [14]; at 1.2 µM -2% | [14]; at 3.7 µM 0% | [14]; at 11.0 µM -2% | [14]; at 33.0 µM -5% | [14]; at 100.0 µM -11% | [15]; at 1.2 µM 2% | [15]; at 3.7 µM 4% | [15]; [16] -16% | [15]; at 11.0 µM 9% | [15]; at 33.0 µM 15% | [15]; [17] 15% | [15]; at 50.0 µM 6.25% | [15]; at 100.0 µM 12% | [1]; at 1.2 µM -3% | [1]; at 3.7 µM -1% | [1]; [16] -9% | [1]; at 11.0 µM 3% | [1]; at 33.0 µM 10% | [1]; [17] 18% | [1]; at 50.0 µM 16.9% | [1]; at 100.0 µM 12% | [3]; [16] -11% | [3]; [17] 68% | [3]; at 50.0 µM 58.5% | [4]; at 1.2 µM -2% | [4]; at 3.7 µM 6% | [4]; at 11.0 µM 14% | [4]; at 33.0 µM 19% | [4]; at 100.0 µM 19% | [5]; [16] -6% | [5]; [17] 43% | [5]; at 50.0 µM 44% | [6]; at 1.2 µM -1% | [6]; at 3.7 µM 6% | [6]; [16] 7% | [6]; at 11.0 µM 22% | [6]; at 33.0 µM 46% | [6]; at 100.0 µM 57% | [7]; at 1.2 µM -1% | [7]; at 3.7 µM 1% | [7]; at 11.0 µM -1% | [7]; at 33.0 µM 1% | [7]; at 100.0 µM 4% | [8]; at 1.2 µM -1% | [8]; at 3.7 µM -1% | [8]; at 11.0 µM 2% | [8]; at 33.0 µM 9% | [8]; at 100.0 µM 14% | [9]; at 1.2 µM -2% | [9]; at 3.7 µM -3% | [9]; at 11.0 µM 2% | [9]; at 33.0 µM 13% | [9]; at 100.0 µM 15% | [10]; [16] -11% | [10]; [17] 32% | [10]; at 50.0 µM 7% | [11]; at 1.2 µM -1% | [11]; at 3.7 µM 2% | [11]; at 11.0 µM 4% | [11]; at 33.0 µM 8% | [11]; at 100.0 µM 9%

Source: PubChem BioAssay (NCI)
